According to PubChem BioAssay (NCI):
The panel holds about 79,000 compounds, 15% with a hit somewhere; the sample as a whole holds those more often. A number with no mark means an inactive call. The source made the active and inactive calls. No stated cut-off is given here; in the data, active means growth inhibition above about 70%; inactive means the rest.

Experiments:
[1] = NCI Yeast Anticancer Drug Screen. Data for the rad50 strain (AID 155);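 further: 0% = growth of vehicle-only cultures of the same strain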; conditions: S. cerevisiae rad50 strain growth inhibition, stronger effect = higher value
Method in brief: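 Inhibition values express reduced yeast growth in compound-treated cultures relative to vehicle-treated controls.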

[2] = NCI Yeast Anticancer Drug Screen. Data for the mec2-1 strain (AID 157); conditions: S. cerevisiae mec2-1 strain, stronger effect = higher value
Method in brief: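 mec2-1 yeast strain, carrying an alteration in DNA damage repair or cell cycle control, was exposed to compounds; growth inhibition was measured relative to vehicle-treated controls.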

[3] = NCI Yeast Anticancer Drug Screen. Data for the sgs1 mgt1 strain (AID 161);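 further: 0% = growth of cultures given vehicle only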; conditions: S. cerevisiae sgs1 mgt1 strain, stronger effect = higher value
Method in brief: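 Compounds are added to genetically altered yeast, and growth is compared with cultures given vehicle alone to give percent inhibition.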

[4] = NCI Yeast Anticancer Drug Screen. Data for the cln2 rad14 strain (AID 165);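 further: 0% = growth equal to vehicle treated cultures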; conditions: S. cerevisiae cln2 rad14 strain, stronger effect = higher value
Method in brief: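 Yeast carrying cln2 and rad14 alterations (cell cycle control and DNA damage repair) were exposed to compounds. Growth inhibition was measured against vehicle-treated controls.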

[5] = NCI Yeast Anticancer Drug Screen. Data for the bub3 strain (AID 167); conditions: S. cerevisiae bub3 mutant strain, stronger effect = higher value
Method in brief: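 Steps: expose the mutant yeast strain to compound; grow alongside vehicle-treated cultures; measure growth; express inhibition against the vehicle cultures.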

[6] = NCI Yeast Anticancer Drug Screen. Data for the mlh1 rad18 strain (AID 175); conditions: S. cerevisiae mlh1 rad18 strain growth inhibition, stronger effect = higher value
Method in brief: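 Growth inhibition of the yeast strain was measured after compound exposure and expressed relative to vehicle-treated controls. The strain carries defined defects in DNA damage repair.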

[7] = at 5.0 µM (retest, dose inferred, filed as 0.5)
[8] = at 50.0 µM (retest, dose inferred, filed as 5.0)

Row | Structure (SMILES) | growth inhibition [1, 7] | growth inhibition [1, 8] | growth inhibition ([1]; at 50.0 µM) | growth inhibition [2, 7] | growth inhibition [2, 8] | growth inhibition ([2]; at 50.0 µM) | growth inhibition [3, 7] | growth inhibition [3, 8] | growth inhibition ([3]; at 50.0 µM) | growth inhibition [4, 7] | growth inhibition [4, 8] | growth inhibition ([4]; at 50.0 µM) | growth inhibition [5, 7] | growth inhibition [5, 8] | growth inhibition ([5]; at 50.0 µM) | growth inhibition [6, 7] | growth inhibition [6, 8] | growth inhibition ([6]; at 50.0 µM)
1 | [Au+].[Au+].[Au+].[c-]1nccn1Cc1ccccc1.[c-]1nccn1Cc1ccccc1.[c-]1nccn1Cc1ccccc1 | 13% | 97% (active) | 76.6% (active) | 11% | 98% (active) | 88.2% (active) | 29% | 97% (active) | 88.9% (active) | 12% | 97% (active) | 88.8% (active) | 18% | 98% (active) | 84.3% (active) | 57% | 96% (active) | 90.9% (active)
2 | CC1CCC2(OC1)OC1C(O)C3C4CCC5CC(OC6OC(CO)C(OC7OC(CO)C(O)C(OC8OCC(O)C(O)C8O)C7OC7OC(CO)C(O)C(OC8OC(CO)C(O)C(O)C8O)C7O)C(O)C6O)C(O)CC5(C)C4CCC3(C)C1C2C (configuration not stated) | 95% (active) | 99% (active) | 93.2% (active) | 97% (active) | 99% (active) | 94% (active) | 93% (active) | 99% (active) | 93.8% (active) | 72% (active) | 99% (active) | 92.3% (active) | 97% (active) | 99% (active) | 93.2% (active) | 96% (active) | 98% (active) | 88% (active)
3 | COc1cc(/C=C(\C)[N+](=O)[O-])cc(Br)c1O | 0% | 61% | 86.7% (active) | 1% | 82% (active) | 90.8% (active) | 8% | 91% (active) | 91% (active) | 3% | 43% | 53.5% | -3% | 54% | 93% (active) | 2% | 81% (active) | 98.7% (active)
4 | CC(C)(C)S.[Hg] | 68% | 98% (active) | 99.5% (active) | 99% (active) | 98% (active) | 99.7% (active) | 98% (active) | 99% (active) | 99.7% (active) | 99% (active) | 99% (active) | 99.2% (active) | 89% (active) | 99% (active) | 99.5% (active) | 75% (active) | 99% (active) | 99.5% (active)
5 | COC12C(COC(N)=O)C3=C(C(=O)C(C)=C(N)C3=O)N1CC1C2N1C (configuration not stated) | 10% | 74% (active) | 43.6% | 16% | 84% (active) | 44.6% | 16% | 77% (active) | 55.7% | 1% | 77% (active) | 38.4% | 5% | 55% | 31% | 34% | 92% (active) | 75.8% (active)
6 | [CH3][Sn]([CH3])([S]CCS(=O)(=O)O)[S]CCS(=O)(=O)O | 10% | 7% | 33.5% | 9% | 11% | 7.1% | -38% | -30% | -9.75% | -10% | -12% | -5.95% | -20% | -24% | -12.2% | 14% | 11% | -61.6%
7 | Cc1[cH-]c(=O)n(-c2ccccc2)n1.[Au+].[Au].c1ccc([PH+](c2ccccc2)c2ccccc2)cc1.c1ccc([PH+](c2ccccc2)c2ccccc2)cc1 | 27% | 65% | 88.8% (active) | 32% | 96% (active) | 90.3% (active) | 33% | 93% (active) | 91.5% (active) | 18% | 65% | 88.7% (active) | 19% | 87% (active) | 89.4% (active) | 35% | 79% (active) | 83% (active)
8 | Oc1c(Cl)c(Cl)cc(Cl)c1Cl | 8% | 90% (active) | 23.5% | 7% | 97% (active) | 68.9% | 34% | 95% (active) | 61.1% | -27% | 94% (active) | 79.8% (active) | 13% | 92% (active) | 48.3% | -6% | 92% (active) | 61.8%
9 | COC1=C(Cl)C(=O)c2ccccc2C1=O | 8% | 98% (active) | 99.2% (active) | 15% | 99% (active) | 99.5% (active) | 6% | 99% (active) | 99.6% (active) | -2% | 98% (active) | 99.1% (active) | 30% | 98% (active) | 99.2% (active) | 7% | 99% (active) | 99.4% (active)
